This test in a line: off-target binding across receptor and transporter panel, profiling panel, selectivity assay for M4 PAM project, biochemical, Ricerca panel, percent inhibition (AID 588758). Conditions: Ricerca radioligand binding panel, % inhibition, at 10 µM, stronger effect = higher value.

In general, inhibition refers to the percentage by which the read-out fell short of the control.

Calls of active or inactive are those of the source.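 How the source made its calls: active means compound cutting binding or function at one or more panel targets by over half; inactive means the rest.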

Turning to `Cc1nc2sc(C(=O)NCc3ccncc3)c(N)c2c(C)c1Cl`, the inhibition is 79% (active). This compound gave an inhibition (GABA-A flunitrazepam site binding) of 64%. In addition, the inhibition (measured here: 5-HT2B receptor binding) is 74%. This compound also returned an inhibition (measured here: 5-HT3 receptor binding) of 35%. Besides, the inhibition (measured here: Adenosine A3 binding) was 40%. Where the note is “measured here: Adrenergic beta2 binding”, this compound displayed an inhibition of 36%. In addition, the inhibition (measured here: GABA-B 1A binding) turned out to be 25%. The compound also came in with an inhibition (measured here: Muscarinic M1 binding) of 9%. In addition, the inhibition (measured here: Muscarinic M2 binding) stood at 10%. In addition, under “measured here: Muscarinic M3 binding”, the inhibition came to 14%. Moreover, the inhibition (measured here: Norepinephrine transporter binding) turned out to be 35%. Under “measured here: Serotonin transporter binding”, this compound came in with an inhibition of 3%. For the same compound, for the setting “measured here: hERG channel binding”, the inhibition turned out to be 12%.

The values above are taken from PubChem BioAssay AID588758 (Vanderbilt Specialized Chemistry Center, 2011).
